In PubChem BioAssay (NCATS):
“And” between values parts separate entries of the source, which are not always exact repeats. Equal entries are not always repeated. Records with an inconclusive call do not appear. Entries that show only a call come without a potency. The source made the active and inactive calls. Unless noted, calls come from the whole dose curve; as a rule, active = well fitted curve in the direction sought with a large enough effect; inconclusive = small, poorly fitted or top-dose-only effect, or another doubt; inactive = no such curve, though single readings can be large; an effect the other way counts as inactive or inconclusive.

Experiments:
[1] = Cell Viability - Hek293 (AID 427;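 active = compounds whose dose-response curve shows a full or clear partial loss of cell viability, called from curve shape rather than a numeric limit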;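 note: potency is the fitted concentration of half-maximal effect; cells exposed to compound for 40 hours at 37 °C before reading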); settings: qHTS
Procedure, shortened: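 qHTS, human embryonic kidney (adenovirus-transformed) cells; 40 hr cpd, 37 °C; CellTiter-Glo ATP luminescence. Norm: DMSO = 0, 100 uM tamoxifen = 100% inhibition. Hill-fit AC50.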

[2] = Cell Viability - SK-N-SH (AID 435; calls by dose curve;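 note: potency is the fitted concentration of half-maximal effect; compound exposure lasted 40 h at 37 °C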); settings: SK-N-SH neuroblastoma cell viability qHTS
Procedure, shortened: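 Human neuroblastoma line, 40 h exposure at 37 °C, ATP quantified via luciferase luminescence; DMSO and 100 uM tamoxifen define 0 and 100% inhibition for AC50 fitting.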

[3] = Cell Viability - Renal Proximal Tubule (AID 545); settings: renal proximal tubule cells viability, primary cells of rat origin; activity change, negative = cytotoxicity: at 91.7 µM (top of the series); note: nearly all actives have a fitted effect of over 40% in size
Procedure, shortened: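 In this qHTS format, normal rat kidney-derived proximal tubule cells in complete culture medium receive compound titrations, then sit 40 hours at 37 °C before luciferase-based ATP quantitation; potency is reported as AC50 from concentration-response curves.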

[4] = MultiTox-Fluor Cytotoxicity Assay - LYMP1-001 - Live Cells (AID 947); settings: LYMP1-001 lymphoblastoid cells, live-cell protease fluorescence viability; series mostly up to 92.2 µM
[5] = MultiTox-Fluor Cytotoxicity Assay - LYMP1-002 - Dead Cells (AID 960); settings: LYMP1-002 lymphoblastoid cells, dead-cell protease fluorescence; series mostly up to 46.1 µM;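 note: cells exposed to compound for 16 h at 37 °C; nearly all actives have a fitted effect of over 60% in size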
Procedure, shortened: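 Readout: fluorescence at 485/520 from cell-impermeant bis-AAF-R110 cleaved by proteases leaking from damaged cells. LYMP1-002 lymphoblastoid line, 16 hr compound treatment at 37 C, concentration-response in qHTS format; Hill-equation AC50 values.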

[6] = Cell Viability - LYMP2-005 (AID 967); settings: LYMP2-005 lymphoblastoid cell viability; series mostly up to 92.2 µM
Procedure, shortened: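 Luciferase-based ATP quantitation served as the viability measure in human lymphoblastoid LYMP2-005 cells exposed to test compounds for 24 h at 37 C in complete culture medium. Potency (AC50) was obtained by fitting concentration-response curves with the Hill equation.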

[7] = Cell Viability - LYMP2-009 (AID 968); settings: LYMP2-009 lymphoblastoid cell viability; series mostly up to 92.2 µM; note: nearly all actives have a fitted effect of over 55% in size
[8] = Cell Viability - LYMP2-015 (AID 971); settings: LYMP2-015 lymphoblastoid cell viability; series mostly up to 92.2 µM; note: nearly all actives have a fitted effect of over 55% in size
Procedure, shortened: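 qHTS cytotoxicity: 2500 cells/well, 5 hr 37 C, compound 24 hr 37 C, CellTiter-Glo 30 min RT, luminescence. Loss of ATP = toxicity; AC50 via standard Hill fit.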

[9] = Cell Viability - LYMP2-019 (AID 973); settings: LYMP2-019 lymphoblastoid cell line viability; series mostly up to 92.2 µM; note: nearly all actives have a fitted effect of over 55% in size
Procedure, shortened: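 qHTS, 1536-well; 2500 cells/well; 5 hr pre-incubation, 24 hr compound exposure, 37 C; CellTiter-Glo added, 30 min RT; luminescence read; AC50 via standard Hill equation.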

[10] = Cell Viability - LYMP2-006 (AID 978); settings: LYMP2-006 lymphoblastoid cell viability, qHTS; series mostly up to 92.2 µM; note: nearly all actives have a fitted effect of over 60% in size
Procedure, shortened: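 In this cytotoxicity screen, the human lymphoblastoid line grew in complete medium with test compounds for 24 hr at 37 C. Cellular ATP served as the viability signal.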

[11] = Cell Viability - LYMP2-010 (AID 981); settings: LYMP2-010 lymphoblastoid cell viability, qHTS; series mostly up to 92.2 µM; note: nearly all actives have a fitted effect of over 55% in size
Procedure, shortened: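 qHTS cytotoxicity, 1536-well: 2500 cells/well, 5 hr settle, 24 hr compound at 37 C, CellTiter-Glo 30 min RT, luminescence read. Decrease in ATP = toxicity; AC50 via standard Hill equation. Positive control tetraoctylammonium bromide.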

[12] = qHTS assay for small molecule agonists of retinoid X receptor alpha signaling (AID 588544); settings: HEK293T RXRa-UAS-bla, beta-lactamase reporter, 18 h; 530 nm emission
[13] = biological target: Thyroid hormone receptor beta (Homo sapiens) (UniProt P10828); test: qHTS assay for small molecule agonists of thyroid hormone receptor beta signaling (AID 588545; calls by dose curve); settings: TR-UAS-bla GripTite HEK 293, beta-lactamase ratio, agonist mode, 18 h; series mostly up to 76.7 µM
Sequence of Thyroid hormone receptor beta (Homo sapiens) (P10828 whole entry, looked up): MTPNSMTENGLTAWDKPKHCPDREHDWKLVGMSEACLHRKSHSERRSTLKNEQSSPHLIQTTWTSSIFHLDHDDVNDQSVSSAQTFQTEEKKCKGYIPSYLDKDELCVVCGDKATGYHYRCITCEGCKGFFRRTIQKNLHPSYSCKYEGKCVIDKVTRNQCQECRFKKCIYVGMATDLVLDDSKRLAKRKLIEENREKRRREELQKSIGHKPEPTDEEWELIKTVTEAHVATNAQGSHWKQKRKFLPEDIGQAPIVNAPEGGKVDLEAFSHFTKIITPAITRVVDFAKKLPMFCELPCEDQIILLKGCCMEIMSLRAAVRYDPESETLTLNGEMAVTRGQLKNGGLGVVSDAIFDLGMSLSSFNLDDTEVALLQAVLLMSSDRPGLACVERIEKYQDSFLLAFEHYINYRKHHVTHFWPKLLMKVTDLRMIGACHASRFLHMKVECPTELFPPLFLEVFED
Procedure, shortened: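 Compounds were tested as agonists in TR-UAS-bla-GripTite HEK 293 cells. After 18 hrs at 37 C, CCF4 substrate was added and fluorescence read after 2 hrs at room temperature.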

[14] = biological target: Thyroid hormone receptor beta (Homo sapiens) (UniProt P10828); test: qHTS assay for small molecule antagonists of thyroid hormone receptor beta signaling (AID 588547; active = well fitted inhibition curve with a large enough effect in the signal ratio, with a control signal flat, not every such curve was filed as active; the % refers to the signal ratio;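 note: cells stimulated with 0.4 nM T3 agonist during compound exposure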); settings: TR-UAS-bla HEK293, beta-lactamase ratio, antagonist mode, 18 h
Procedure, shortened: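 Inhibition of T3-driven (0.4nM final) beta-lactamase reporter activity was measured over 0.59 nM to 92 uM compound after 18 h at 37 C. The cells were GripTite HEK293 TR-UAS-bla in charcoal/dextran-stripped serum, with CCF4 ratio read-out and IC50 from Hill fits.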

[15] = qHTS assay for small molecule disruptors of the mitochondrial membrane potential - 1 hr assay (AID 651754; calls by dose curve; note: nearly all actives have a fitted effect of over 35% in size); settings: series mostly up to 92.2 µM
Procedure, shortened: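 Read-out: dye fluorescence at 490 nm ex/535 nm em (monomers) and 540 nm ex/590 nm em (aggregates) in HepG2 cells. Compound exposure 1 hr at 37C, followed by 30 min dye loading.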

[16] = qHTS assay for small molecule disruptors of the mitochondrial membrane potential - 5 hr assay (AID 651755; calls by dose curve; note: nearly all actives have a fitted effect of over 40% in size); settings: JC-1-type ratio dye; series mostly up to 92.2 µM
Procedure, shortened: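 Membrane-potential dye readout: red aggregate (540 ex/590 em) versus green monomer (490 ex/535 em) fluorescence after 30 min dye loading, following 5 hr compound exposure at 37C of overnight-plated HepG2 cells.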

[17] = qHTS assay for small molecule antagonists of the retinoid-related orphan receptor gamma (ROR-gamma) signaling pathway - cell viability counter screen (AID 720652; active = well fitted curve in the direction sought with a large enough effect in the repeat runs; an effect the other way counts as inactive or inconclusive;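 note: CHO reporter cells with doxycycline-induced ROR-gamma expression; compound exposure lasted 16 hr before ATP read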); settings: RORgamma reporter cell line viability counter screen; series mostly up to 92.2 µM
Procedure, shortened: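 CHO RORE-LUC/TET-ROR line, 1,000 cells/well, 37 C 5% CO2 5 hr; cpd or DMSO + doxycycline induction, 16 hr. CellTiter-Glo, 30 min RT, luminescence = ATP content.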

[18] = biological target: Nuclear receptor subfamily 1 group I member 2 (Rattus norvegicus) (UniProt Q9R1A7); test: qHTS assay for small molecule activators of the rat pregnane X receptor (rPXR) signaling pathway (AID 651751; call rule not given here); settings: rPXR reporter cells, luciferase (One-Glo), 24 h
Sequence of Nuclear receptor subfamily 1 group I member 2 (Rattus norvegicus) (Q9R1A7 whole entry, looked up): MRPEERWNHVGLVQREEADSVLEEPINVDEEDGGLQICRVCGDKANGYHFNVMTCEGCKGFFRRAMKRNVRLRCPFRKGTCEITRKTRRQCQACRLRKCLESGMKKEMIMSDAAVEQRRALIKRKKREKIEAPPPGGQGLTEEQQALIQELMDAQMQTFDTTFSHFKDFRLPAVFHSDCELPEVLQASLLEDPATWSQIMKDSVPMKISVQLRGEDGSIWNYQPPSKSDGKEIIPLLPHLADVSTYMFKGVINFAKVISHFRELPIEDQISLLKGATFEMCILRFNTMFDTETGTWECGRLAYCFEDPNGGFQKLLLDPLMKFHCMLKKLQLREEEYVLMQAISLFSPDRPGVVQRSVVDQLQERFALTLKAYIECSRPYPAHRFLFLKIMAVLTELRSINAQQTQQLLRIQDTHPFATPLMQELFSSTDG

[19] = biological target: Voltage-gated inwardly rectifying potassium channel KCNH2 (Homo sapiens) (UniProt Q12809); test: qHTS Assay for Small Molecule Inhibitors of the Human hERG Channel Activity (AID 588834); settings: U2OS BacMam hERG, FluxOR thallium flux fluorescence; series mostly up to 92.2 µM;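 note: top concentration of the series differs between compounds; lower thallium flux fluorescence means stronger hERG block; nearly all actives have a fitted effect of over 50% in size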
Sequence of Voltage-gated inwardly rectifying potassium channel KCNH2 (Homo sapiens) (Q12809 whole entry, looked up): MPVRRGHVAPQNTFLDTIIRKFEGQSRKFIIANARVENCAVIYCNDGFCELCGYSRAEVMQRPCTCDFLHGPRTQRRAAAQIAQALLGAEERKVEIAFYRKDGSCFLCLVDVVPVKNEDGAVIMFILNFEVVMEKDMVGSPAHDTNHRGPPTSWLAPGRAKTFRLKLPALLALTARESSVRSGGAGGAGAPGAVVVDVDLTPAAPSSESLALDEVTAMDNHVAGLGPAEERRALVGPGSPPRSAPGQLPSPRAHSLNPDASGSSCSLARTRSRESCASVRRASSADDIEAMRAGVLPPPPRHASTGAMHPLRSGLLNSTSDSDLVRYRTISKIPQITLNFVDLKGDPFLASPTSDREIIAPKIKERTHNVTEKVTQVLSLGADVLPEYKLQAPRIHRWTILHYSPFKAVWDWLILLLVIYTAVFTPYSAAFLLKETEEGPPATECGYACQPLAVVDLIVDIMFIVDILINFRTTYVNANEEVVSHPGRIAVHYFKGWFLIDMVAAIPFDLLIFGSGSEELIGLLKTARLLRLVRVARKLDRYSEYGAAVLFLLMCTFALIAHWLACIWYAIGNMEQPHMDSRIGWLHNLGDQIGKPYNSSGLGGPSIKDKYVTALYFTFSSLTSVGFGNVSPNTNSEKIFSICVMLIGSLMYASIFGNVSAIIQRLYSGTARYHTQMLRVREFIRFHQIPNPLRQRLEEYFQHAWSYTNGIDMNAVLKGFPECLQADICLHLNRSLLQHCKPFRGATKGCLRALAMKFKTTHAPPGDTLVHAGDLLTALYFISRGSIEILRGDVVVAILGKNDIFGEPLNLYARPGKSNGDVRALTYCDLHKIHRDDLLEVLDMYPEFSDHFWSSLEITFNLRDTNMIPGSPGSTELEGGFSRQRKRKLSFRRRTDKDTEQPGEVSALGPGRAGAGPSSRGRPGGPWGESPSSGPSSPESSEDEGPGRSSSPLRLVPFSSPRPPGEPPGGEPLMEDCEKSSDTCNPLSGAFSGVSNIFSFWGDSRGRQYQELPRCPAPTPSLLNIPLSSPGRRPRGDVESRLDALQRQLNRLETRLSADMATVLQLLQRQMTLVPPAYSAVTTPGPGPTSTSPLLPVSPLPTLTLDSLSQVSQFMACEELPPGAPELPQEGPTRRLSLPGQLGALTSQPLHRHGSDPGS
Procedure, shortened: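 Homogeneous FluxOR thallium flux assay using hERG-expressing U2OS cells (BacMam). Compound treatment about 10 minutes preceded stimulation; reduced fluorescence taken as channel block.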

[20] = biological target: Glucocorticoid receptor (Homo sapiens) (UniProt P04150); test: qHTS assay for small molecule agonists of glucocorticoid receptor signaling (AID 588532; active = well fitted curve in the direction sought with a large enough effect in the signal ratio, with a control signal flat; the % refers to the signal ratio); settings: HeLa MMTV-bla, beta-lactamase ratio, agonist, 18 h; stronger effect = higher value; percent of dexamethasone control, DMSO zero
Sequence of Glucocorticoid receptor (Homo sapiens) (P04150 whole entry, looked up): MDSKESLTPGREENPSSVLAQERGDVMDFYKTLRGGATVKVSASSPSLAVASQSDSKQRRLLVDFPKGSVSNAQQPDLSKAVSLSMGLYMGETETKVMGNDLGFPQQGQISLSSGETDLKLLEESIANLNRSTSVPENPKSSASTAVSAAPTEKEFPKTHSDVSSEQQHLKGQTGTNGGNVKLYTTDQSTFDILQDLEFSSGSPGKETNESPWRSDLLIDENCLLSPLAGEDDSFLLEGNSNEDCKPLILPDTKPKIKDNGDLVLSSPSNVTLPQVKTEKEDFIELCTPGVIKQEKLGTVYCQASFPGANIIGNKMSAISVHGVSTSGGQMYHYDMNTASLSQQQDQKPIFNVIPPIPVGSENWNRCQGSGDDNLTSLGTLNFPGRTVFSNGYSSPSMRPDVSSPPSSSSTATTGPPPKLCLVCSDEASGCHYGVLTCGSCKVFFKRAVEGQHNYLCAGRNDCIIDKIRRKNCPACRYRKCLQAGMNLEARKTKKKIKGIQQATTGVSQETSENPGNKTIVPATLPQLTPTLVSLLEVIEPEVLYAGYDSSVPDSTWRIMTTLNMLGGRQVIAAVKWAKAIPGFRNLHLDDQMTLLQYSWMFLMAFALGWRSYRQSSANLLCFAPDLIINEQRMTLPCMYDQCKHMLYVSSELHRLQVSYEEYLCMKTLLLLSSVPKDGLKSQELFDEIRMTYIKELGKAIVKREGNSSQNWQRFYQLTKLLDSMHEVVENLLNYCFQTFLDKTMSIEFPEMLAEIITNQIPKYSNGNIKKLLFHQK
Procedure, shortened: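 Quantitative HTS using CellSensor MMTV-bla HeLa cells in charcoal/dextran-treated serum; compounds tested up to 92 uM. After 18 h at 37 C, CCF4 dye reported reporter induction.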

| SMILES | Potency [1] | Potency [2] | Potency [3] | Potency [4] | Potency [5] | Potency [6] | Potency [7] | Potency [8] | Potency [9] | Potency [10] | Potency [11] | max response [12] | Potency [13] | activity change % (negative = inhibition) [14] | Potency [15] | Potency [16] | Potency [17] | max response [18] | Potency [19] | activation [20] |
| --- | --- | --- | --- | --- | --- | --- | --- | --- | --- | --- | --- | --- | --- | --- | --- | --- | --- | --- | --- | --- |
| CCCCOC(=O)COc1ccc(Cl)cc1Cl | > 92 µM (inactive) | > 92 µM (inactive) | inactive | inactive | inactive | inactive | inactive | inactive | inactive | inactive | inactive | 4.2% and -8.56% | inactive | 7.32% (inactive) and -4.27% (inactive) | inactive | inactive | inactive | -2.3% (inactive) and -1.06% (inactive) | – | – |
| c1ccncc1 | > 92 µM (inactive) | > 92 µM (inactive) | inactive | inactive | inactive | inactive | inactive | inactive | inactive | inactive | inactive | 1.38% | inactive | -8.3% (inactive) | inactive | inactive | inactive | 3.74% (inactive) | inactive | – |
| OCC(CO)(CBr)CBr | > 92 µM (inactive) | > 92 µM (inactive) | inactive | inactive | inactive | inactive | inactive | inactive | inactive | inactive | inactive | 0.243% and -1.22% | inactive | -10.9% (inactive) and 7.42% (inactive) | inactive | inactive | inactive | 4.89% (inactive) and 3.86% (inactive) | inactive | -3.06% (inactive) |
| COc1ccc(C)cc1N | > 92 µM (inactive) | > 92 µM (inactive) | inactive | inactive | inactive | inactive | inactive | inactive | inactive | inactive | inactive | -1.98% | – | -19.2% (inactive) | inactive | inactive | inactive | 8.96% (inactive) | inactive | 9.32% (inactive) |
| c1cc2c3c(c1)ccc1cccc(c13)C2 | > 92 µM (inactive) | > 92 µM (inactive) | inactive | inactive | inactive | inactive | – | inactive | inactive | inactive | inactive | -13.6% | inactive | -0.0299% (inactive) | inactive | inactive | inactive | -0.774% (inactive) | inactive | -6.79% (inactive) |
| Cc1ccccc1OCC1CO1 (configuration not stated) | > 92 µM (inactive) | > 92 µM (inactive) | inactive | inactive | inactive | inactive | inactive | inactive | inactive | inactive | inactive | 14.4% | – | -11% (inactive) | inactive | inactive | inactive | 0.751% (inactive) | inactive | -5.02% (inactive) |
| CCC(Cl)CC(Cl)C(Cl)C(Cl)C(Cl)C(C)Cl (configuration not stated) | > 92 µM (inactive) | > 92 µM (inactive) | inactive | inactive | – | inactive | inactive | inactive | inactive | inactive | inactive | -26.2% | inactive | -1.45% (inactive) | inactive | inactive | – | – | – | 4.73% (inactive) |
| C=CC(C)(O)CCCC(C)CCCC(C)CCCC(C)C (configuration not stated) | > 92 µM (inactive) | > 92 µM (inactive) | inactive | inactive | inactive | – | inactive | inactive | inactive | inactive | inactive | -17.1% | inactive | 8.61% (inactive) | – | – | – | 4.48% (inactive) | inactive | 1.44% (inactive) |
| CC(C)COC(=O)COc1cc(Cl)c(Cl)cc1Cl | > 92 µM (inactive) | > 92 µM (inactive) | inactive | inactive | inactive | inactive | inactive | inactive | inactive | inactive | inactive | -5.32% | inactive | 14.2% (inactive) | – | – | inactive | -2.47% (inactive) | – | -3.56% (inactive) |
| COc1ccc([N+](=O)[O-])cc1N | > 92 µM (inactive) | > 92 µM (inactive) | inactive | inactive | inactive | – | inactive | inactive | inactive | inactive | inactive | -3.38% and -0.384% | inactive | -27.9% (inactive) | inactive | inactive | inactive | – | inactive | 2.11% (inactive) and 1.38% (inactive) |
| CCOc1ccc2nc(N)sc2c1 | > 92 µM (inactive) | > 92 µM (inactive) | inactive | inactive | inactive | inactive | inactive | inactive | inactive | inactive | inactive | 1.63% | inactive | -4.05% (inactive) | – | – | inactive | – | – | -9.89% (inactive) |
| O=C(O)c1ccc([N+](=O)[O-])cc1 | > 92 µM (inactive) | > 92 µM (inactive) | inactive | inactive | inactive | inactive | inactive | inactive | inactive | inactive | inactive | -0.875% and -5.25% | inactive | -4.73% (inactive) | inactive | inactive | inactive | -2.43% (inactive) and -1.7% (inactive) | inactive | 3.87% (inactive) and 0.51% (inactive) |
